Results reported in the OligoGym collection.

Target: XKR5
Assay: pooled miR-30 sensor sort-seq; sequence = guide strand
Conditions: shRNA
Further: reference of the scale not given here.

Question: How did the sensor-assay potency score (higher = more potent) turn out when TAGTGTCTCACATTGAATGGAA was run?
Answer: -0.0169

Question: TTGATCTTAGACACATTTCCTG was tested. Which sensor-assay potency score (higher = more potent) did it give?
Answer: 0.217

Question: Which sensor-assay potency score (higher = more potent) does the source give for TGATCTTAGACACATTTCCTGT here?
Answer: -0.718

Question: With TAGCAGACAATTTTGACTGGAA as the sequence, how does the sensor-assay potency score (higher = more potent) read?
Answer: 0.477

Question: For TTGTAGAACAGAACCAGACTCA, which sensor-assay potency score (higher = more potent) is on record?
Answer: 0.203

Question: For TAATATTGTACCCTAATCCAAA, which sensor-assay potency score (higher = more potent) is on record?
Answer: -1.28

Target: XKRX
Assay: as above
Conditions: shRNA

Question: For TAGTCTACTACATTATGGGTGA, which sensor-assay potency score (higher = more potent) is on record?
Answer: -0.472

Question: For TAACAGAGAGCTAATCTGCTTG, which sensor-assay potency score (higher = more potent) is on record?
Answer: 0.29

Question: Which sensor-assay potency score (higher = more potent) does the source give for TAAATGGAAAAGTAAATCGGGG here?
Answer: -0.48

Question: TTCAGTAACACTTTCACTCCAA was tested. Which sensor-assay potency score (higher = more potent) did it give?
Answer: 0.565

Question: How did the sensor-assay potency score (higher = more potent) turn out when TAGTCATCGTACTTGATCTGGA was run?
Answer: 0.135

Question: How did the sensor-assay potency score (higher = more potent) turn out when AATACCATTAGCACAACTCTAC was run?
Answer: -0.637

Question: With TAAGTTTCACTATTCTTTCGAT as the sequence, how does the sensor-assay potency score (higher = more potent) read?
Answer: 0.293

Question: How did the sensor-assay potency score (higher = more potent) turn out when TTATCTTTGGCTAGATCTCTGT was run?
Answer: -0.472

Question: How did the sensor-assay potency score (higher = more potent) turn out when TAGCACAACTCTACCCAGGGGA was run?
Answer: 0.12

Question: How did the sensor-assay potency score (higher = more potent) turn out when TCTATTAGCATCTTCTTTCGGG was run?
Answer: 0.547

Question: Which sensor-assay potency score (higher = more potent) does the source give for TAAACTCTGTCCATTGTCGAGG here?
Answer: -0.536

Question: TTCTCTACCAACCTCACACTAT was tested. Which sensor-assay potency score (higher = more potent) did it give?
Answer: -0.943
